According to the supplement of paper PMC12282887:
± gives the standard deviation of the averaged measurements.

Tests used:
Assay in all cases: promoter activity interaction Z-score (Lux/OD deviation from empty-vector control); higher = stronger promoter induction by the compound
[1] = tested on: E. coli BW25113 acrABp lux reporter
In short: (§1)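 E. coli BW25113, as wild type or one of three single-gene deletion strains, carried low-copy luxCDABE promoter reporters and grew in 40 µl LB Lennox in 384-well plates at 37°C, with OD600 and luminescence read every 30 min for 12 h. Each compound was run at four 1:2 dilutions in biological duplicates, integration spanned 0–8 h for wild type and 1–9 h for deletion strains, and wells under 10% of the median growth value were dropped. The score is the Z-transformed residual of growth-normalised luminescence fitted against a control.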

[2] = tested on: E. coli BW25113 marRABp lux reporter
In short: as §1

[3] = tested on: E. coli BW25113 micFp lux reporter
In short: as §1

[4] = tested on: E. coli BW25113 ompFp lux reporter
In short: as §1

[5] = tested on: E. coli BW25113 robp lux reporter
In short: as §1

[6] = tested on: E. coli BW25113 soxSp lux reporter
In short: as §1

[7] = tested on: E. coli BW25113 tolCp lux reporter
In short: as §1

[8] = 0.02 µg/ml, genetic background: wild type
[9] = 0.02 µg/ml, genetic background: ΔmarA
[10] = 0.02 µg/ml, genetic background: Δrob
[11] = 0.02 µg/ml, genetic background: ΔsoxS
[12] = 0.04 µg/ml, genetic background: wild type
[13] = 0.04 µg/ml, genetic background: ΔmarA
[14] = 0.04 µg/ml, genetic background: Δrob
[15] = 0.04 µg/ml, genetic background: ΔsoxS
[16] = 0.079 µg/ml, genetic background: wild type
[17] = 0.079 µg/ml, genetic background: ΔmarA
[18] = 0.079 µg/ml, genetic background: Δrob
[19] = 0.079 µg/ml, genetic background: ΔsoxS
[20] = 0.16 µg/ml, genetic background: wild type
[21] = 0.16 µg/ml, genetic background: ΔmarA
[22] = 0.16 µg/ml, genetic background: Δrob
[23] = 0.16 µg/ml, genetic background: ΔsoxS

C[C@@H](O)[C@H]1C(=O)N2C(C(=O)O)=C(SCCNC=N)C[C@H]12 [Imipenem]
promoter activity interaction Z-score [1, 8]: 0.313 ± 0.12
promoter activity interaction Z-score [1, 9]: 1.28 ± 1.8
promoter activity interaction Z-score [1, 10]: 0.353 ± 0.18
promoter activity interaction Z-score [1, 11]: 0.0665 ± 0.11
promoter activity interaction Z-score [1, 12]: 0.296 ± 0.28
promoter activity interaction Z-score [1, 13]: 0.881 ± 0.37
promoter activity interaction Z-score [1, 14]: 0.492 ± 0.11
promoter activity interaction Z-score [1, 15]: -0.0993 ± 0.31
promoter activity interaction Z-score [1, 16]: 0.282 ± 0.4
promoter activity interaction Z-score [1, 17]: -0.701 ± 0.22
promoter activity interaction Z-score [1, 18]: 0.209 ± 0.086
promoter activity interaction Z-score [1, 19]: 0.325 ± 0.52
promoter activity interaction Z-score [1, 20]: 0.0724 ± 0.69
promoter activity interaction Z-score [1, 21]: -0.226 ± 0.46
promoter activity interaction Z-score [1, 22]: 0.107 ± 0.094
promoter activity interaction Z-score [1, 23]: 0.865 ± 0.24
promoter activity interaction Z-score [2, 8]: 0.316 ± 0.21
promoter activity interaction Z-score [2, 9]: 0.592 ± 0.32
promoter activity interaction Z-score [2, 10]: 0.0424 ± 0.11
promoter activity interaction Z-score [2, 11]: 0.106 ± 0.074
promoter activity interaction Z-score [2, 12]: 0.381 ± 0.44
promoter activity interaction Z-score [2, 13]: 0.269 ± 0.79
promoter activity interaction Z-score [2, 14]: -0.0178 ± 0.16
promoter activity interaction Z-score [2, 15]: 0.0651 ± 0.041
promoter activity interaction Z-score [2, 16]: 0.087 ± 0.15
promoter activity interaction Z-score [2, 17]: -0.0931 ± 0.047
promoter activity interaction Z-score [2, 18]: 0.0397 ± 0.03
promoter activity interaction Z-score [2, 19]: 0.0374 ± 0.049
promoter activity interaction Z-score [2, 20]: 0.129 ± 0.28
promoter activity interaction Z-score [2, 21]: -0.0426 ± 0.31
promoter activity interaction Z-score [2, 22]: -0.0898 ± 0.17
promoter activity interaction Z-score [2, 23]: 0.217 ± 0.23
promoter activity interaction Z-score [3, 8]: -0.142 ± 0.16
promoter activity interaction Z-score [3, 9]: 0.0296 ± 0.051
promoter activity interaction Z-score [3, 10]: -0.0038 ± 0.09
promoter activity interaction Z-score [3, 11]: -0.119 ± 0.17
promoter activity interaction Z-score [3, 12]: 0.0424 ± 0.3
promoter activity interaction Z-score [3, 13]: 0.0155 ± 0.0044
promoter activity interaction Z-score [3, 14]: 0.104 ± 0.069
promoter activity interaction Z-score [3, 15]: -0.24 ± 0.14
promoter activity interaction Z-score [3, 16]: -0.145 ± 0.082
promoter activity interaction Z-score [3, 17]: -0.07 ± 0.02
promoter activity interaction Z-score [3, 18]: -0.0557 ± 0.0065
promoter activity interaction Z-score [3, 19]: 0.206 ± 0.3
promoter activity interaction Z-score [3, 20]: -0.0706 ± 0.42
promoter activity interaction Z-score [3, 21]: -0.131 ± 0.072
promoter activity interaction Z-score [3, 22]: -0.0161 ± 0.083
promoter activity interaction Z-score [3, 23]: 0.512 ± 0.49
promoter activity interaction Z-score [4, 8]: 0.592 ± 0.022
promoter activity interaction Z-score [4, 9]: 0.885 ± 0.097
promoter activity interaction Z-score [4, 10]: 0.602 ± 0.084
promoter activity interaction Z-score [4, 11]: 0.271 ± 0.35
promoter activity interaction Z-score [4, 12]: 0.679 ± 0.22
promoter activity interaction Z-score [4, 13]: 0.662 ± 0.21
promoter activity interaction Z-score [4, 14]: 0.743 ± 0.19
promoter activity interaction Z-score [4, 15]: 0.276 ± 0.85
promoter activity interaction Z-score [4, 16]: 0.372 ± 0.28
promoter activity interaction Z-score [4, 17]: 0.257 ± 0.3
promoter activity interaction Z-score [4, 18]: 0.789 ± 0.66
promoter activity interaction Z-score [4, 19]: 0.142 ± 0.038
promoter activity interaction Z-score [4, 20]: 0.851 ± 0.33
promoter activity interaction Z-score [4, 21]: 1.19 ± 0.16
promoter activity interaction Z-score [4, 22]: 1.34 ± 0.058
promoter activity interaction Z-score [4, 23]: 1.39 ± 0.5
promoter activity interaction Z-score [5, 8]: 0.863 ± 0.1
promoter activity interaction Z-score [5, 9]: 1.42 ± 0.61
promoter activity interaction Z-score [5, 10]: 1.13 ± 0.1
promoter activity interaction Z-score [5, 11]: 0.38 ± 1.6
promoter activity interaction Z-score [5, 12]: 1.42 ± 0.9
promoter activity interaction Z-score [5, 13]: 0.964 ± 0.54
promoter activity interaction Z-score [5, 14]: 0.862 ± 0.23
promoter activity interaction Z-score [5, 15]: -0.648 ± 0.39
promoter activity interaction Z-score [5, 16]: 0.399 ± 0.46
promoter activity interaction Z-score [5, 17]: -0.467 ± 0.12
promoter activity interaction Z-score [5, 18]: -0.0634 ± 0.12
promoter activity interaction Z-score [5, 19]: 0.149 ± 0.0074
promoter activity interaction Z-score [5, 20]: 0.582 ± 0.12
promoter activity interaction Z-score [5, 21]: -0.0297 ± 0.2
promoter activity interaction Z-score [5, 22]: 0.845 ± 0.3
promoter activity interaction Z-score [5, 23]: 0.155 ± 0.23
promoter activity interaction Z-score [6, 8]: 0.0906 ± 0.0094
promoter activity interaction Z-score [6, 9]: -0.0591 ± 0.084
promoter activity interaction Z-score [6, 10]: 0.0225 ± 0.12
promoter activity interaction Z-score [6, 11]: -0.179 ± 0.12
promoter activity interaction Z-score [6, 12]: 0.124 ± 0.076
promoter activity interaction Z-score [6, 13]: 0.161 ± 0.03
promoter activity interaction Z-score [6, 14]: 0.187 ± 0.23
promoter activity interaction Z-score [6, 15]: -0.163 ± 0.26
promoter activity interaction Z-score [6, 16]: 0.146 ± 0.15
promoter activity interaction Z-score [6, 17]: -0.0799 ± 0.11
promoter activity interaction Z-score [6, 18]: -0.00226 ± 0.029
promoter activity interaction Z-score [6, 19]: 0.121 ± 0.18
promoter activity interaction Z-score [6, 20]: 0.0824 ± 0.27
promoter activity interaction Z-score [6, 21]: -0.0185 ± 0.033
promoter activity interaction Z-score [6, 22]: -0.0171 ± 0.17
promoter activity interaction Z-score [6, 23]: 0.177 ± 0.52
promoter activity interaction Z-score [7, 8]: 0.541 ± 0.2
promoter activity interaction Z-score [7, 9]: 0.817 ± 0.21
promoter activity interaction Z-score [7, 10]: -0.144 ± 0.41
promoter activity interaction Z-score [7, 11]: -0.241 ± 0.51
promoter activity interaction Z-score [7, 12]: 0.146 ± 1.3
promoter activity interaction Z-score [7, 13]: 0.917 ± 0.58
promoter activity interaction Z-score [7, 14]: 1.47 ± 0.4
promoter activity interaction Z-score [7, 15]: -1.38 ± 0.5
promoter activity interaction Z-score [7, 16]: 0.00539 ± 0.13
promoter activity interaction Z-score [7, 17]: -0.369 ± 0.35
promoter activity interaction Z-score [7, 18]: 0.295 ± 0.094
promoter activity interaction Z-score [7, 19]: -0.148 ± 0.41
promoter activity interaction Z-score [7, 20]: -0.803 ± 0.044
promoter activity interaction Z-score [7, 21]: 0.117 ± 0.52
promoter activity interaction Z-score [7, 22]: 0.323 ± 0.18
promoter activity interaction Z-score [7, 23]: 0.105 ± 0.88
